Measured values published in PubChem BioAssay (EPA / NIEHS).
The source made the active and inactive calls. How the source made its calls: active means hit-call score of the fitted dose curve at least 0.9, where 1 is the maximum; inactive means score below 0.9.

Assay: Tanguay_ZF_120hpf_MO24: Oregon State University Tanguay Lab 24 Hour Post-fertilization zebrafish Assay for Mortality (AID 2284389)
Procedure: Tanguay_ZF_120hpf is a whole embryo, multiplexed endpoint assay using zebrafish larvae exposed for 120 hours post fertilization on a 96-well plate.Tanguay_ZF_120hpf_MO24 is one of one assay component(s) measured or calculated from the Tanguay_ZF_120hpf assay. It is designed to make measurements of zebrafish development as detected with brightfield microscopy of developing zebrafish embryos.Data from the assay component Tanguay_ZF_120hpf_MO24 was analyzed into 1 assay endpoints. This assay endpoint, Tanguay_ZF_120hpf_MO24, was analyzed in the positive analysis fitting direction relative to DMSO as the negative control and baseline of activity. Using a type of viability reporter, gain-of-signal activity can be used to understand changes in developmentals as they relate to the whole embryo. To generalize the intended target to other relatable targets, this assay endpoint is annotated to the zebrafish development intended target family, where the subfamily is embryonic mortality.
Zebrafish husbandry: Tropical 5D wild-type adult zebrafish were housed in at an approximate density of 1000 per 100 gallon tank at the Sinnhuber Aquatic Research Laboratory, Oregon State University, Corvallis, OR. Each tank was kept at standard laboratory conditions of 28C on a 14-h light/10-h dark photoperiod in fish water consisting of reverse osmosis water supplemented with a commercially available salt (Instant Ocean). Spawning funnels were placed into the tanks the night prior, and embryos were collected and staged. To increase bioavailability, the chorion was enzymatically removed using pronase (63.6mg/ml, >/= 3.5U/mg, Sigma-Aldrich: P5147) at 4 hours post fertilization (hpf) using a custom automated dechorionator.Chemical exposures: Six hpf dechorionated embryos were placed 1 embryo per well in a 96-well plate prefilled with 90 ul of EM using automated embryo placement systems (AEPS). Ten microliters of each row of dilution plate 2 was added to 2 exposure plates. The final DMSO concentration used was 0.64% (vol/vol). Thirty-two embryos were also exposed to 5uM trimethyltin chloride (positive control). Plates were sealed to prevent evaporation and foil covered to reduce light exposure and kept in a 28C incubator. Embryos were statically exposed until 120 hpf. At 24 hpf, embryos were assessed for photomotor response using a custom photomotor response analysis tool (PRAT) and for developmental toxicity endpoints (MO24: mortality at 24 hpf, DP: developmental progression, SM: spontaneous movement, and NC: notochord distortion). At 120 hpf, locomotor activity was measured using Viewpoint Zebralab and assessed for 13 endpoints. Zebrafish acquisition and analysis program (ZAAP), a custom program designed to inventory, acquire, and manage zebrafish data, was used to collect developmental endpoints as either present or absent (i.e., binary responses were recorded). If mortality occurred for an embryo (at either 24 or 120 hpf), the non-mortality endpoints were not measured.

Question: Which outcome does the source give for `NCC(F)(F)C(F)(F)C(F)(F)C(F)(F)F` here?
Answer: inactive

Question: Which outcome does the source give for `FC(F)=C(F)C(F)(F)C(F)(F)C(F)(F)C(F)(F)C(F)(F)C(F)(F)F` here?
Answer: inactive

Question: For `OCCC(F)(F)C(F)(F)C(F)(F)C(F)(F)F`, which outcome is on record?
Answer: inactive

Question: With `O=C(Cl)C(F)(F)C(F)(F)C(F)(F)C(=O)Cl` as the molecule, how does the AC50 read?
Answer: 57.3 µM (active)

Question: Which outcome does the source give for `OC(O)(C(F)C(O)(O)C(F)(F)F)C(F)(F)F` here?
Answer: inactive

Question: Which outcome does the source give for `O=S(=O)(O)CCC(F)(F)C(F)(F)C(F)(F)C(F)(F)C(F)(F)C(F)(F)F` here?
Answer: inactive

Question: For `FC(F)(F)COC(OCC(F)(F)F)OCC(F)(F)F`, which outcome is on record?
Answer: inactive

Question: For `FC(F)(F)C(F)(F)C(F)(F)C(F)(F)C(F)(F)C(F)(F)I`, which outcome is on record?
Answer: inactive

Question: For `FC(F)C(F)(F)COCC1CO1` (stereo not given), which outcome is on record?
Answer: inactive

Question: With `C[Si](C)(C)C(F)(F)C(F)(F)C(F)(F)F` as the molecule, how does the outcome read?
Answer: inactive
